Assay outcomes: PubChem, National Center for Advancing Translational Sciences (NCATS)
TRHR PAM: TRH receptor (human) allosteric enhancement. P34981. AID 493056. TRHR cells, fluo-8 calcium fluorescence, EC20 TRH enhancement. actives 0.66% (n = 360,000). enhancement, % at 2 µM; in the data active means enhancement above about 30%
Target sequence (P34981 whole entry, looked up): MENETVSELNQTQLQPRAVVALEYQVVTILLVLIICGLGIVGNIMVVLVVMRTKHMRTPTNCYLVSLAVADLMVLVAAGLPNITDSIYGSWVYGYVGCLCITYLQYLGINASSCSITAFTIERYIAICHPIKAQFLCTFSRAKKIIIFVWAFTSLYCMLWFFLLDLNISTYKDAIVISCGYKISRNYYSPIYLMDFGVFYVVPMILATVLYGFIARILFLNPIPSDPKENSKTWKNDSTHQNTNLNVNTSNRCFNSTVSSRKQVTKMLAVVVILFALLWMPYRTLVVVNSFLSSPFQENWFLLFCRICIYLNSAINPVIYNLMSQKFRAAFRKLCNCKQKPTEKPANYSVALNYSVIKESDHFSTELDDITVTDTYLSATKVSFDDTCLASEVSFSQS
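Enhancer read-out: after compound pinning and an initial kinetic agonist-mode read, an EC20 of TRH (10 nM final) was injected and fluo-8 calcium signal (Ex 480/Em 530) followed at 1 s/cycle for 100 cycles in TRHR-expressing cells.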
TRHR agonist: agonists of human TRH receptor | actives 0.18% (n = 360,000) | TRHR cells, calcium flux fluo-8, FDSS agonist mode | AID 493084 | activation, % at 2 µM | P34981
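Agonist-mode FDSS calcium read (Ex 480/Em 530, 1 s cycles) in 1536-well TRHR cells with fluo-8 dye, after 10-cycle baseline and 23 nL compound addition; TRH at EC20 (10 nM final) added afterwards for the enhancer phase.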
D1 antagonist: human D1 dopamine receptor antagonism | actives 3.2% (n = 360,000) | activity change, negative = inhibition, % at 10 µM | HEK293 TREx D1 cells, calcium flux, dopamine EC80; hits give low values; in the data active means activity change below about -30%
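After overnight tetracycline induction at 30 C, force-coupled D1 HEK293 cells took up a no-wash calcium dye at room temperature. Compounds were added and monitored 180 s, and the response to EC80 dopamine was then recorded.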
D1 ag: human D1 receptor agonism; activation, % at 2 µM; P21728; actives 1% (n = 360,000); HEK293 T-REx D1 cells, calcium flux, agonist mode; AID 504660
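Tetracycline-induced HEK293 TREx D1 cells, force-coupled to calcium signalling, were dye-loaded with a no-wash calcium kit. Compound was pin-added after a 10 s baseline. Fluorescence was read kinetically at 1 cycle/s for 180 s, with calcium rises flagged as agonism.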
D1 PAM: potentiators of human D1 dopamine receptor; HEK293 TREx D1 cells, calcium flux, dopamine EC20 potentiation; potentiation, % at 10 µM; actives 0.036% (n = 360,000); AID 504651; in the data active means potentiation above about 30%
Numbers stand for hits; . = inactive; / = no result shown; ! = repeats disagree. This is a sample that favours compounds with a hit; in the whole collection about 4.7% have one here. Unless noted, no stated cut-off is given here; in the data, active means activation above about 30%; inactive means the rest.

SMILES	TRHR PAM	TRHR agonist	D1 antagonist	D1 ag	D1 PAM
O=C(NC(C(=O)N/N=C/c1cccnc1)c1n[nH]c(=O)c2ccccc12)c1ccccc1 (stereo unspecified)	.	.	.	.	.
CCOc1ccc(CNC(=O)c2ccc3nc(C(C)C)oc3c2)cc1	.	.	.	.	.
N#Cc1c(-c2ccco2)nc(SCC(=O)Nc2cccc(Cl)c2)[nH]c1=O	.	.	.	.	.
Cc1c(C(=O)Nc2ccccc2F)cnn1-c1ccccc1	.	.	.	.	.
COc1ccccc1NC(=O)C1CCC(CNS(=O)(=O)c2ccc3c(c2)CC(C)N3C(C)=O)CC1 (stereo unspecified)	.	.	.	.	.
CCOC(=O)c1c(C)c(C(=O)NCc2ccc(Cl)cc2)c(C)n1C	35	.	.	.	.
Cc1ccc(Cl)cc1-n1c(=O)c2sc3ccccc3c2n(CC(=O)NC2CCCCC2)c1=O	.	.	.	.	.
Cc1cccc(NC(=O)CCCc2ccccc2)c1	.	.	-58.3	.	.
CSc1nc(-c2ccco2)cc(C(F)(F)F)c1C#N	.	.	.	.	.
CCCC(=O)C1=C(O)C(C(=O)OC)C(C)(C)CC1=NCc1ccccc1 (stereo unspecified)	.	.	.	.	.
COc1ccc(N2CCN(CCNC(=O)Nc3cc(Cl)ccc3OC)CC2)cc1	.	.	.	44.4	.
O=C(CCC1CCCC1)N1CCN(S(=O)(=O)c2ccc(Br)cc2)CC1	.	.	-30.7	.	.
CCn1c(C)c(C(C)=O)c(N2CCCCC2)nc1=S	.	.	-89	.	.
COc1ccccc1/C=C/C(=O)/C=C/c1ccccc1O	.	.	-34	.	.
CCO[C@H]1OC(C(=O)N2CCN(Cc3ccc4c(c3)OCO4)CC2)=C[C@@H](C2CCCCC2)[C@@H]1CCCO	38	.	.	.	.
O=C(c1cc(-c2ccc(Cl)cc2)on1)N(Cc1cccc(F)c1)Cc1ccco1	.	.	.	33.4	.
O=C(c1cc2ncc(CCCl)cn2n1)N1CCCCCC1	.	.	-48.2	.	.
N#C/C(=C/c1ccc(N2CCOCC2)o1)c1nc2ccccc2[nH]1	.	.	.	64	.
Cc1cc(C)nc(N/N=C/c2ccccc2)n1	.	.	.	.	.
COc1ccccc1Cn1c(=S)[nH]c2cc(C(=O)NC(C)C)ccc2c1=O	.	.	.	.	.
Cc1ccc(-c2c(C#N)c(N)nc3c2CCCCCC3)o1	.	.	.	.	.
COc1cccc(NS(=O)(=O)c2ccc(Br)s2)c1	.	.	-35	.	.
Cc1ccc(C(=O)N/N=C/c2c(O)ccc3ccccc23)cn1	.	.	.	.	.
CCCN1CCCc2ccccc21	.	.	-31	.	.
COc1cccc2cc(C(=O)N3CCN(c4ccccn4)CC3)c(=O)oc12	.	.	-37	.	.
SMILES	TRHR PAM	TRHR agonist	D1 antagonist	D1 ag	D1 PAM
CCN(CC)CCN(C(=O)c1ccco1)c1nc2c(C)c(C)ccc2s1	37.7	.	.	.	.
Cc1ccc(-c2c(C(=O)N/N=C/c3ccsc3)nnn2-c2nonc2N)cc1	.	.	.	148	.
Cc1ccc(NC(=O)c2ccc(F)c(S(=O)(=O)N3CCc4ccccc4C3)c2)cc1F	.	.	.	.	.
Fc1ccc(-[n+]2nc(Nc3ccccc3)sc2-c2c(Cl)cccc2Cl)cc1	.	.	.	49	.
COc1ccc(C)c2sc(N3CCCC3)nc12	.	.	-36.9	.	.
Cc1cc(Cl)ccc1NS(=O)(=O)c1ccc2c(c1)CC(C)N2C(=O)C1CCC1 (stereo unspecified)	.	.	.	.	.
O=C(Nc1ccccc1Oc1cccnc1)C1CCCN(C/C=C/c2ccc(F)cc2)C1 (stereo unspecified)	.	.	-30	.	.
Cn1cc(CCCC(=O)NCc2cccc(Br)c2)c2ccccc21	.	.	.	.	.
CCOc1ccc(C(=O)CCC(=O)N(CC)CC(=O)NCc2cccs2)cc1	.	.	.	.	.
COc1ccc(NC(=O)c2ccc(CN3CCc4ccccc4C3)cc2)c(OC)c1	.	.	-35	.	.
CC(=O)Nc1cccc(C(=O)NCc2ccc3c(c2)CCN3C(C)=O)c1	.	.	.	.	.
O=C(CSc1nnc(-c2ccccc2Br)n1-c1ccccc1)c1ccc(F)cc1	.	.	.	.	.
Cc1ccc(C(=O)OCC(=O)Nc2ccccc2Cl)c(O)c1	.	.	.	.	.
Cc1ccccc1N=C(NOCc1ccc(Cl)cc1Cl)c1nonc1N	.	.	-48	.	.
O=C1C(=C(c2ccccc2)c2ccccc2)Nc2ccccc21	.	.	.	36	.
O=C(CCCN1C(=O)/C(=C/c2ccccc2)SC1=S)NCCCn1ccnc1	.	.	-30	.	.
CCn1c(=O)c2sccc2n2c(CCCC(=O)Nc3ccc(Oc4ccccc4)cc3)nnc12	.	.	.	.	.
CCN1C(=O)/C(=C/c2cnn(C)c2C)SC1=S	.	.	-32	.	.
CCc1nc2sc3c(O)cc(=O)[nH]c3c2cc1C	.	.	.	.	.
CCOC(=O)c1cc(-c2ccc(F)cc2)n(CCC(=O)NCc2ccccc2OC)c1C	.	.	.	.	.
CC1Sc2ccc(S(=O)(=O)NCCc3ccc(Cl)cc3)cc2NC1=O (stereo unspecified)	.	.	.	.	.
CCCCSC1=N/C(=C/c2ccsc2)C(=O)N1c1ccccc1	.	.	-45	.	.
Cc1c(C)c2ccc(O)c(CN3CCN(C)CC3)c2oc1=O	.	.	.	.	.
O=C(CN1C(=O)COc2ccc(Cl)cc21)Nc1ccc(F)cc1	.	.	-33.7	.	.
COc1ccc(-c2noc(N3CCC(C(=O)N4CCN(c5cccc(C)c5C)CC4)CC3)n2)cc1	.	.	.	.	.
SMILES	TRHR PAM	TRHR agonist	D1 antagonist	D1 ag	D1 PAM
Cc1cccc(N2C(N)=C(C#N)C(C#N)(C#N)C2c2ccccc2)c1 (stereo unspecified)	.	.	.	.	.
Cc1c(C)n(CCc2ccccc2)c2ncnc(NCCCN(C)C)c12	.	.	.	.	.
O=C(Nc1ccc(OC(F)(F)F)cc1)C1CC(c2ccc(F)cc2)=NO1 (stereo unspecified)	.	.	-35.3	.	.
CCOc1ccccc1NC(=O)C(c1ccccc1)N1Cc2ccccc2C1=O (stereo unspecified)	.	.	.	.	.
COc1ccc(CCN(C)C(=O)C2CC(=O)N(Cc3ccc(C)cc3)C2)cc1OC (stereo unspecified)	.	.	-34	.	/
CC(C)OC(=O)c1cccc(-c2ccc(C=O)o2)c1	36	.	.	.	.
CC(C)(C)OC(=O)NCCCCCc1nnc(SCC(N)=O)o1	.	.	-38.7	.	.
